According to PubChem BioAssay AID652025 (National Center for Advancing Translational Sciences (NCATS), 2013):
Values joined by “and” are separate entries in the source; they are usually repeats but may differ in a detail not shown here. Equal values may be shown once. Screen size: about 360,000 compounds; about 240 (0.067%) were called active. No stated cut-off is given here; in the data, active means activation above about 50%; inconclusive means mostly about 30% to 49%; inactive means weaker than that. The list comes from a sample in which actives are over-represented; it also holds similar structures and randomly drawn compounds.

Assay: qHTS of IL-2 Activators; further: 0% is about no effect
Conditions: IL-2 activation reporter assay, cell-based qHTS; active compounds read high; in transgenic mouse T cells; stimulated with anti-CD3/CD4/CD28 beads
Description: The adaptive immune response against any infectious agent begins with the activation of an antigen specific T cell. This relatively rare and inert ("naive") T cell undergoes a massive proliferative expansion and differentiation process to generate sufficient number of potent pathogen-specific effector T cells. The effector T cells fight the infection by making cytokines and helping other cells to become fully armed as well. If any naive T cell has antigen receptors (TCRs) that can be activated by self peptides, then a variety of regulatory mechanisms kick in to prevent this cell from performing to its full potential. These processes collectively constitute the phenomenon of immunological tolerance and their failure leads to autoimmunity. One arm of tolerance involves generation of biochemical negative feedback downstream of the TCR (tuning). This is especially relevant to self antigens present in the body over long periods of time (chronic), which form the bulk of our proteome. The negative feedback serves to tune the TCR signaling, such that the ambient antigenic stimulation is nullified intracellularly. Unfortunately, this critical machinery serves as a target for chronic viral, bacterial and parasitic infections (as well as tumors), which can evade a robust immune response, simply by allowing T cells to tune down their signaling to pathogen or malignancy derived antigens. As such, disrupting the tuning in such cases would allow the tolerant T cell to function again and deliver a robust effector response.
If a therapeutic can restore responsiveness to the tuned down T cell, even for a short time, they could combat the pathogen without any additional immunization. To that end, we have developed a sensitive HTS T cell based assay based on IL-2. This assay will be screened against the Molecular Libraries Small Molecule Repository (MLSMR) to find small molecules that could elicit this response.
NIH Chemical Genomics Center [NCGC]
NIH Molecular Libraries Probe Centers Network [MLPCN]
Assay Submitter (PI): Ron Schwartz, NIAID
4 microL (750 cells/well) of unstimulated transgenic mouse T cells (columns 1-3,5-48) are dispensed into Aurora LoBase, black clear-bottom 1536-well assay plates; column 4 receives an identical concentration of transgenic memory T cells as a non-tolerant control. Compounds are then transferred via Kalypsys pin tool equipped with 1536-pin array (10 nL slotted pins, V&P Scientific, San Diego, CA). Following addition of compound and a 60 minute incubation, 1 microL of bead stimulation solution ((0.04 micron Fluospheres (Life technologies, CA) coated with 10ug/ml each anti-CD3 and anti-CD4 (clones 2C11 and GK1.5, BD Biosciences, CA) and mixed with 1ug/ml anti-CD28 (clone PV-1, BD biosciences, CA)). columns 2-48) is added to stimulate the IL-2 response pathway; media is instead added to column 1 as an unstimulated control, while PMA/ionomycin (Sigma Aldrich, MO) is added to column 3 as a control for IL-2 tolerance bypass. The plates are then incubated at 37 degrees C for 18 hours. EGFP and DsRed signal are then detected using an Acumen eX3 Explorer fluorescent plate cytometer. All cells are dispensed in cell media containing EHAA (Quality Biologicals, MD), RPMI (Quality Biologicals, MD), Glutamine (Life Technologies, CA), Penicillin/Streptomycin (Quality Biologicals, MD), 2-ME (Sigma Aldrich, MO) and 10% FBS (Gemini Bioproducts, CA) .

With `CC(C)C[C@@H](N)c1nnc(SCC(=O)c2ccc(Cl)cc2)o1` as the molecule, how does the activation read?
Its activation is 0.422% (inactive).

For `Cc1cc(NC(=O)c2cc(-c3cccs3)on2)nn1Cc1ccc(Cl)cc1`, which activation is on record?
Its activation is 0.242% (inactive).

For `COc1ccc2nc(Nc3nc(-c4cc5ccccc5oc4=O)cs3)sc2c1`, which activation is on record?
The activation was 57.4% (active).

For `CCC(=O)c1ccc(OCC(O)Cn2nc(C)c(C(C)=O)c2C)cc1` (stereo not given), which activation is on record?
The activation was -0.63% (inactive).

Which activation does the source give for `COC(C[C@@H]1O[C@@H]1C(=O)[C@@H](C)OCc1ccccc1)OC` here?
The activation was 0.368% (inactive).

For `Cc1cc(-c2csc(N)n2)c(C)n1-c1ccccc1`, which activation is on record?
Its activation is -0.438% (inactive).

With `Cc1ccc(C(CC(=O)O)NC(=O)c2ccc(S(=O)(=O)N3CCCC3)cc2)cc1` (stereo not given) as the molecule, how does the activation read?
The activation was 0.29% (inactive).

For `O=c1c(-c2ccc(Cl)cc2)[n+]([O-])c2ccccc2n1OCc1nc2ccccc2[nH]1`, which activation is on record?
The activation was -0.455% (inactive).

With `O=C(O)c1ccccc1N=N/C(=N/Nc1cc(S(=O)(=O)O)ccc1O)c1ccccc1` as the molecule, how does the activation read?
Its activation is 0.118% (inactive).

For `C=C1CCC(N(O)c2cc(C)on2)C(=C)CCC2C1CC2(C)C` (stereo not given), which activation is on record?
The activation was -0.223% (inactive).

For `CC1(C(=O)NCc2ccc(F)c(F)c2)Cc2c(-c3ccc4c(c3)OCO4)ccnc2O1` (stereo not given), which activation is on record?
The activation was 0.821% (inactive).

For `CN1CCN(c2ccc(CNS(=O)(=O)c3cccc(F)c3)cc2)CC1`, which activation is on record?
Its activation is -0.358% (inactive).

Which activation does the source give for `C[C@]12C=CC(=O)C=C1CC[C@@H]1[C@@H]2C(=O)C[C@@]2(C)[C@H]1CC[C@]2(O)C(=O)CO` here?
The activation was 0.342% (inactive) and -0.368% (inactive).

Which activation does the source give for `O=C(CCN1C(=O)/C(=C/c2cccs2)SC1=S)NNC(=O)c1cccc(O)c1` here?
Its activation is 133% (active).

Which activation does the source give for `CCC(C)Sc1nc2c(cnn2-c2ccc(F)cc2)c(=O)[nH]1` (stereo not given) here?
The activation was -4.9% (inactive).

With `CCOC(=O)C1C(=O)OC2(CCCC2)C1C(=O)OCC` (stereo not given) as the molecule, how does the activation read?
The activation was -0.195% (inactive).

With `COc1ccc(CCC(=O)N2CCN(S(=O)(=O)c3ccc(OC)cc3)CC2)cc1` as the molecule, how does the activation read?
Its activation is 0.152% (inactive).

With `CON(C)S(=O)(=O)c1ccc2c(c1)NC(=O)C1CCCN21` (stereo not given) as the molecule, how does the activation read?
Its activation is -2.38% (inactive).

With `CCOCCCN(C)C1CCN(C(=O)c2oc3ccccc3c2NC(=O)Cc2cccc([N+](=O)[O-])c2)CC1` as the molecule, how does the activation read?
Its activation is -1.43% (inactive).

With `CCOC(=O)c1cn[nH]c1NC(=S)Nc1ccccc1` as the molecule, how does the activation read?
The activation was -3.84% (inactive).

For `COc1ccc(-c2ccc3[nH]c4c(c3c2)CCN2C[C@H]3[C@H](C)ON(C)[C@H]3C[C@@H]42)cc1`, which activation is on record?
Its activation is -3.69% (inactive).

Which activation does the source give for `CC1=C(C(N)=O)C(c2ccc3c(c2)OCO3)n2nc(-c3cccc(C)c3)nc2N1` (stereo not given) here?
Its activation is -0.667% (inactive).

Which activation does the source give for `Cc1ccc(N(Cc2cc(=O)[nH]c3ccccc23)C(=O)CCl)cc1` here?
Its activation is -4.77% (inactive).

Which activation does the source give for `Cc1cccc2[nH]c(CN(C)C(=O)C3CCC(=O)N(CCc4ccccc4)C3)nc12` (stereo not given) here?
The activation was -4.62% (inactive).

For `O=C(NNc1ccccc1Cl)C(O)(c1cccc(C(F)(F)F)c1)c1cccc(C(F)(F)F)c1`, which activation is on record?
The activation was -0.487% (inactive).

For `CCOC(=O)C1CCN(c2c(Nc3cc(C)cc(C)c3)c(=O)c2=O)CC1`, which activation is on record?
Its activation is 3.74% (inactive).

Which activation does the source give for `CC(=O)NCCC(=O)Nc1nc(C)c(Cc2ccc3c(c2)OCO3)s1` here?
The activation was -2.95% (inactive).

For `CCOC(=O)N1CCN(C(c2ccnc3ccccc23)c2nnnn2-c2c(C)cccc2C)CC1` (stereo not given), which activation is on record?
Its activation is -1.14% (inactive).

With `CCN(CC(=O)NCCCN1CCOCC1)S(=O)(=O)c1cc(Cl)ccc1Cl` as the molecule, how does the activation read?
Its activation is -0.326% (inactive).

For `O=C(CSc1ccsc1[N+](=O)[O-])N1CCCCC1`, which activation is on record?
The activation was -0.638% (inactive).

For `Cc1ccc(CNC(=O)CSc2nnc3c(n2)[nH]c2ccc(F)cc23)cc1`, which activation is on record?
Its activation is -0.754% (inactive).

For `CC(=O)Nc1ccc(C(=O)Nc2cc(S(=O)(=O)N3CCOCC3)ccc2N2CCOCC2)cc1`, which activation is on record?
Its activation is -2.32% (inactive).

For `CCC(C)NC(=O)/C=C/c1ccc(S(=O)(=O)NCc2ccco2)cc1` (stereo not given), which activation is on record?
The activation was -0.382% (inactive).

For `CSCC[C@H](NC(=O)N1CCn2c1nc1ccccc12)C(=O)NCc1ccc2c(c1)OCO2`, which activation is on record?
Its activation is -1.15% (inactive).

With `COc1ccc(CCc2nnc(CCC(=O)NCc3cnn(-c4ccccc4C)c3)o2)cc1` as the molecule, how does the activation read?
Its activation is -0.0481% (inactive).

With `O=C(NCc1ccccc1Cl)c1csc([C@@H]2O[C@H](CO)[C@@H](O)[C@H]2O)n1` as the molecule, how does the activation read?
The activation was 0.0054% (inactive).

Which activation does the source give for `Cc1cc2cc3c(N)[nH]nc3nc2cc1C` here?
Its activation is -0.975% (inactive).

Which activation does the source give for `NC(N)=NCCCc1cn(CC(=O)N2CCNCC2)nn1` here?
The activation was -0.704% (inactive).

With `CC(=O)NC12CC3CC(C1)CC(C(=O)N1CCN(C(=O)c4ccco4)CC1)(C3)C2` as the molecule, how does the activation read?
The activation was 2.63% (inactive).

With `Cc1ccc(-c2c[n+](=O)c3c(n2[O-])CCC3)cc1` as the molecule, how does the activation read?
Its activation is 1.34% (inactive).

For `Cc1cccc(NC(=S)N2CCCC(c3nc4ccccc4[nH]3)C2)c1` (stereo not given), which activation is on record?
The activation was -0.267% (inactive).

Which activation does the source give for `CCC[C@H]1CCCC/C=C\CCCC(=O)OCCN1C(=O)OC(C)(C)C` here?
The activation was -3.09% (inactive).

For `Cc1cc(Br)ccc1SCC(=O)OCC(=O)NCc1ccc2c(c1)OCO2`, which activation is on record?
The activation was -3.89% (inactive).

With `COc1cccc(N2CCN(CC(=O)Nc3ccnn3C3CCCC3)CC2)c1` as the molecule, how does the activation read?
Its activation is 0.356% (inactive).

Which activation does the source give for `COc1ccc(CCNC(=O)c2ccc(NC(=O)CC3SC(N4CCCCC4)=NC3=O)cc2)cc1OC` (stereo not given) here?
Its activation is 1.44% (inactive).
